# Assay outcomes as filed in PubChem.
# SW480 rerep = DNA re-replication induction in SW480 cells; SW480 DNA re-replication, Hoechst DNA content imaging, 48 h; Potency, µM (top dose mostly 46.1 µM), for inactives: top-dose re-replication activation, actives largely listed as activators; 340,000 compounds, 1.8% hits; AID 624297; further: % of control where 0% means no effect; nearly all actives have a fitted effect of over 55% in size
#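 Image-based DNA-content assay: after two days of treatment, nuclei were labelled with the DNA dye Hoechst and imaged, and hits were compounds raising the count of nuclei showing high fluorescence intensity.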
# HT1080-NT tox = kills 2HG-producing HT-1080-NT fibrosarcoma cells | HT-1080-NT fibrosarcoma viability, CellTiter-Glo ATP luminescence, 48 h | Potency, µM (titrated, usually from 46.1 µM), inactives show top-dose activity, negative = less viability, usual class: cytotoxic | 360,000 compounds, 1.6% hits;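 further: NT is the 2HG producing partner of a matched IDH1 knockdown line; 0% = DMSO-treated cells and -100% = media-only wells without cells; nearly all actives have a fitted effect of over 55% in size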
#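 Luminescent CellTiter-Glo readout after 48 hours of compound exposure at 37 degrees C defined viability of HT-1080-NT cells. Activity was normalized to DMSO wells and cell-free media wells; concentration-response curves were fitted and assigned curve classes.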
# HT1080 IDH1KD tx = HT-1080 IDH1 knockdown cell toxicity (counter line). HT-1080 IDH1 knockdown viability, ATP luminescence, 48 h. Potency, µM (series often up to 46.1 µM), for the others: at the top dose activity, negative = toxicity, usual class: cytotoxic. 360,000 compounds, 2% hits;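 further: 0% = DMSO wells and -100% = cell-free medium wells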
#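 HT-1080-IDH1KD cells (IDH1 knocked down), 750/well in RPMI with 5% FBS, treated with compound 48 h at 37 degrees C. Viability by CellTiter-Glo luminescence, normalised to DMSO and no-cell wells; concentration-response curves classed.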
# MCF10A rerep = induces DNA re-replication in MCF 10a normal breast cells | MCF 10A DNA re-replication, Hoechst nuclear intensity, 48 h | Potency, µM (top dose mostly 46.1 µM), for the others: top-dose activity, positive = re-replication, actives largely listed as activators | 350,000 compounds, 2.9% hits | AID 624296; further: % of control where 0% means no effect; nearly all actives have a fitted effect of over 50% in size
# KB-V1 MDR tox = kills drug-selected multidrug resistant KB-V1 cells. KB-V1 MDR cells viability, CellTiter-Glo, 72 h. Potency, µM (top dose mostly 46.1 µM), most hits filed as cytotoxic. 400,000 compounds, 3.4% hits. AID 1347076; further: on the % scale 0 is the no-effect control and ±100 the full control effect; nearly all actives have a fitted effect of over 60% in size
#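 In this primary screen, KB-V1 cells overexpressing P-gp are incubated with library compounds (lowest to highest concentration) for 72 h at 37 degrees C before a luminescent ATP viability read.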
# KB-3-1 cytotox = KB-3-1 parental cell cytotoxicity; KB-3-1 viability, CellTiter-Glo ATP luminescence, 72 h; Potency, µM (top dose mostly 46.1 µM), hits mostly cytotoxic; 400,000 compounds, 1.4% hits; AID 1347075; further: on the % scale 0 is the no-effect control and ±100 the full control effect; nearly all actives have a fitted effect of over 60% in size
#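 Multi-concentration cytotoxicity screen in KB-3-1 cells grown in DMEM lacking phenol red with 10% FBS. After 72 h at 37 °C with compound, ATP-dependent luminescence was recorded.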
# An asterisk follows results filed as active; i = inactive; u = inconclusive; x = not tested or not shown; [ ] = remark or other dose. Most compounds without a hit are left out; they make up all but 8% or so of the library. The call rests on the fitted dose curve; in most records, active means well fitted curve in the direction sought with a large enough effect; inconclusive means small, poorly fitted or top-dose-only effect, or another doubt; inactive means no such curve, though single readings can be large; an effect the other way counts as inactive or inconclusive. Potency means the concentration at half of the fitted maximal effect.
SMILES,SW480 rerep,HT1080-NT tox,HT1080 IDH1KD tx,MCF10A rerep,KB-V1 MDR tox,KB-3-1 cytotox
Cc1ccccc1NC(=O)c1cccc(N2C(=O)C3C4CCC(C4)C3C2=O)c1 (stereo not drawn),2%,u,-6%,-2%,23µM*,i
COC(=O)C1=C(C)NC(=S)NC1c1ccc(-c2cccc(Cl)c2)o1 (stereo not drawn),18µM*,23%,28%,u,i,i
O=[N+]([O-])c1ccc(CSc2nnc(SCc3ccccc3)s2)cc1,-9%,20%,9%,6.5µM*,i,i
COC(=O)c1c(NC(NC(=O)C(C)C)C(Cl)(Cl)Cl)sc2c1CCC2 (stereo not drawn),14%,-22%,-26%,u,i,i
C=CCC[C@H](Cc1ccc(F)cc1)C(=O)OC[C@H](Cc1c[nH]c2ccccc12)NC(=O)[C@@H](CC=C)CC(=O)N[C@H](CO)Cc1ccccc1,4%,21µM*,18µM*,u,i,u
O=C(CSc1nc2c([nH]c3ccccc32)c(=O)n1-c1ccc(Cl)cc1)N1CCOCC1,x,x,x,x,i,i
CCSc1nnc(NC(=O)NC(C)(C(F)(F)F)C(F)(F)F)s1,u,u,u,u,i,i
Cc1ccnc(NC(c2ccccc2F)c2ccc3cccnc3c2O)c1 (stereo not drawn),x,x,x,x,i,u
CC(C)C(=O)Nc1nnc(Cc2c[nH]c3ccccc23)s1,u,-15%,-20%,8.2µM*,i,i
CCN1C[C@@H]2[C@@H]3C(=O)N(Cc4ccccc4)C(=O)[C@@H]3[C@](Cc3ccccc3)(C1=O)N2C(=O)c1ccc(Cl)c(Cl)c1,-28%,-3%,2%,u,18µM*,u
Cc1cccc(N2CCN(Cc3cn(C)nc3-c3ccccc3F)CC2)n1,3.3µM*,u,1.8µM*,7.3µM*,u,5.8µM*
COc1ccc(Cl)cc1NC(=O)CN(C)C1CCCCC1,8%,-12%,-8%,0%,u,i
COc1ccc(C(=O)Nc2ccc3c(c2)N(C2CCCC2)C(=O)c2ccccc2S3)cc1OC,x,x,x,x,i,i
COc1cc(Nc2ncc3c(n2)CCN(Cc2cc(F)cc(F)c2)C3)cc(OC)c1,x,x,x,x,8.2µM*,u
C#CCOCCOCCOCCNc1nc(N2CCN(C(=O)CCCCCCCCCCNC(=O)Cn3cc(CCCCCN)nn3)CC2)nc(N2CCN(C(=O)CCCCCCCCCCNC(=O)[C@@H]([C@H](C)O)n3cc(C)nn3)CC2)n1,0%,-5%,-15%,151%,i,u
O=C1NC(=S)S/C1=C\c1ccc(SCc2ccccc2)o1,u,-13%,-16%,3.7µM*,u,u
O=C(/C=C/c1ccccc1)c1ccc2c3c(cccc13)CC2,9%,u,u,18µM*,u,u
COCCn1c(=S)[nH]c2cc(C(=O)N3CCN(Cc4ccc5c(c4)OCO5)CC3)ccc2c1=O,u,u,-10%,u,2.6µM*,4.1µM*
COc1ccc(CNCc2c(C(=O)O)n(Cc3ccc(F)cc3)c3cc(C)ccc23)cc1OC,x,x,x,x,i,u
COc1ccccc1NC(=S)N(Cc1ccco1)Cc1cc2cc(C)c(C)cc2[nH]c1=O,5.8µM*,u,7.3µM*,2.1µM*,2.6µM*,u
COc1cccc(OCC(O)CN2CCN(CCN3C(=O)c4cccc5cccc(c45)C3=O)CC2)c1 (stereo not drawn),u,-28%,u,-39%,u,i
CCc1ccc(NC(=O)c2ccc(OC)c([N+](=O)[O-])c2)cc1,-87%,21%,10%,-7%,15µM*,i
Cc1ccc(-c2nc(CSCC(=O)N3CCN(c4ccccn4)CC3)c(C)o2)cc1,8%,-21%,-10%,10%,u,u
CCCc1cc(=O)[nH]c(SCC(=O)c2c(N)n(C3CC3)c(=O)[nH]c2=O)n1,0%,u,u,u,i,16µM*
O=C(CN1C(=O)CCOc2ccccc21)Nc1cccc(S(=O)(=O)N2CCOCC2)c1,-7%,4%,-6%,-4%,u,i
SMILES,SW480 rerep,HT1080-NT tox,HT1080 IDH1KD tx,MCF10A rerep,KB-V1 MDR tox,KB-3-1 cytotox
CCOC(=O)c1ccc(Nc2nc3ccc(C(=O)c4ccccc4)cc3n3c(C)nnc23)cc1,x,x,x,x,u,i
O=C(/C=C\c1ccco1)Nc1ccc(N2CCN(C(=O)c3ccccc3)CC2)cc1,7%,-1%,-1%,u,23µM*,i
O=C(Nc1ccccc1C(F)(F)F)c1ccc(CN2CCC(Cc3ccccc3)CC2)cc1,u,16µM*,23µM*,22%,u,u
Cc1ccc(NC2=CC(c3ccccc3F)N(c3ccc(C)cc3)C2=O)cc1 (stereo not drawn),x,x,x,x,i,i
Cc1ccc(/C=C2/NC(=O)N(Cc3ccc(Br)cc3)C2=O)o1,u,-9%,2%,16µM*,i,i
Cc1noc2ncnc(NCc3ccc(Cl)cc3)c12,x,x,x,x,i,i
CCOC(=O)c1nnc2c(-c3ccc(Cl)cc3)c(C)nn2c1N,x,x,x,x,i,i
Clc1ccc2nc(SCc3nnc(-c4ccccc4)o3)[nH]c2c1,6%,-14%,2%,4%,16µM*,i
COc1cc2c(cc1OC)C(C(C(=O)N(CCc1ccc(OC)c(OC)c1OC)CCc1ccc(OC)c(OC)c1OC)c1ccccc1)=NCC2 (stereo not drawn),4%,x,x,4%,u,u
CCc1ccc(NC(=O)Cn2c(=O)n(Cc3ccco3)c(=O)c3cccnc32)cc1,x,x,x,x,i,i
Cn1nnnc1SCCNCc1ccc(OCc2ccccc2)cc1,x,x,x,x,u,i
O=C(NNC(=O)C1[C@H]2CCCC[C@@H]12)c1ccc(=O)oc1 (stereo partly drawn),2.3µM*,12%,-2%,14%,u,i
OC[C@@H]1[C@@H](c2ccc(F)cc2)C(c2ccccc2)=NN1c1ccccc1,18µM*,-19%,-28%,u,u,i
C[C@H](NC(=O)c1nc[nH]c1C(=O)NC1CCN(C(=O)OC(C)(C)C)CC1)C(=O)OC(C)(C)C,0.16µM*,-2%,-2%,-1%,i,i
Fc1cccc2sc(Nc3nnc(-c4ccccc4)o3)nc12,12%,u,u,23µM*,i,u
Cc1cccc(NC(=O)Cn2nc(-c3ccccc3)c3cnc4ccccc4c32)c1,x,x,x,x,i,i
C=CCOc1c(Cl)cc(CNc2ccc(N(C)C)cc2)cc1OC,u,-15%[9.24 µM],16µM*,u,5.2µM*,u
COCCCNc1nc2c(-c3cccc(Br)c3)nnn2c2ccccc12,x,x,x,x,i,i
